# From PubChem BioAssay
# For some assays here: Entries with a potency or affinity are not part of this list. Activity calls are given as the source filed them. Unless noted, how the calls were made is not given here.
# Columns and labels:
# [1] = antimalarial activity against Dd2 strain (AID 2302;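 active means growth inhibition above 50% at the single 2 µM test dose, taken to imply half-maximal potency below 2 µM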;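 further: 0% = DMSO untreated growth and 100% = chloroquine plus artemisinin killed control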); conditions: P. falciparum Dd2 in RBCs, LDH growth readout, 72 h; at 2 µM; stronger effect = higher value
# [2] = HepG2 cytotoxicity, primary screen, cytotoxicity control for P. falciparum antimalarial project, cell-based, ATP luminescence (AID 2303;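 active means inhibition above 50%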;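 further: 0% = DMSO wells and 100% = digitonin-killed cells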); conditions: HepG2 viability, 24-48 h, at 10 µM, stronger effect = higher value
# [3] = biological target: L-lactate dehydrogenase (Plasmodium falciparum (isolate CDC / Honduras)) (UniProt Q27743); experiment: PfLDH activity inhibition – cell lysate, 3D7 strain, counter-screen for P. falciparum growth inhibition project (AID 2304);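 further: 0% = vehicle and 100% = reference inhibitor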; conditions: P. falciparum 3D7 crude extract, LDH APAD/NBT absorbance; at 2 µM; stronger effect = higher value
# [4] = inhibition of 3D7 malaria parasite growth – strain 3D7 (AID 2306);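 further: 0% = DMSO wells and 100% = chloroquine plus artemisinin control wells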; conditions: P. falciparum 3D7 erythrocytic growth, LDH absorbance, 72 h; at 2 µM; stronger effect = higher value
# [5] = biological target: Calcium-dependent protein kinase 1 (Plasmodium falciparum (isolate 3D7)) (UniProt P62344); experiment: PfCDPK1 kinase inhibitors, biochemical, TCAMS library (AID 1159585; cut-off not given, nearly all actives have IC50 up to about 0.98 µM;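 further: inhibitors leave more ATP so luminescence rises with inhibition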); conditions: recombinant PfCDPK1, Kinase-Glo ATP depletion luminescence
# [6] = biological target: Plasmodium falciparum protein kinase 6 (PK6, PF3D7_1337100) (UniProt Q8IDW1); experiment: PfPK6 kinase inhibitors, biochemical, TCAMS library (AID 1159586); conditions: recombinant PfPK6, Kinase-Glo ATP depletion luminescence
# [7] = biological target: Protein kinase 7 (PK7), Plasmodium falciparum 3D7 (PF3D7_0213400) (UniProt Q7YTF7); experiment: inhibition of Plasmodium PK7 catalytic activity – biochemical, TCAMS antimalarial set, Kinase-Glo luminescence (AID 1159587); conditions: recombinant PfPK7, Kinase-Glo ATP depletion luminescence
# [8] = biological target: Calcium-dependent protein kinase 4 (Plasmodium falciparum (isolate 3D7)) (UniProt Q8IBS5); experiment: PfCDPK4 kinase inhibitors, biochemical, TCAMS library (AID 1159588; cut-off not given, nearly all actives have IC50 up to about 0.91 µM); conditions: recombinant PfCDPK4, Kinase-Glo ATP depletion luminescence
# Calcium-dependent protein kinase 4 (Plasmodium falciparum (isolate 3D7)), sequence (Q8IBS5 whole entry, looked up): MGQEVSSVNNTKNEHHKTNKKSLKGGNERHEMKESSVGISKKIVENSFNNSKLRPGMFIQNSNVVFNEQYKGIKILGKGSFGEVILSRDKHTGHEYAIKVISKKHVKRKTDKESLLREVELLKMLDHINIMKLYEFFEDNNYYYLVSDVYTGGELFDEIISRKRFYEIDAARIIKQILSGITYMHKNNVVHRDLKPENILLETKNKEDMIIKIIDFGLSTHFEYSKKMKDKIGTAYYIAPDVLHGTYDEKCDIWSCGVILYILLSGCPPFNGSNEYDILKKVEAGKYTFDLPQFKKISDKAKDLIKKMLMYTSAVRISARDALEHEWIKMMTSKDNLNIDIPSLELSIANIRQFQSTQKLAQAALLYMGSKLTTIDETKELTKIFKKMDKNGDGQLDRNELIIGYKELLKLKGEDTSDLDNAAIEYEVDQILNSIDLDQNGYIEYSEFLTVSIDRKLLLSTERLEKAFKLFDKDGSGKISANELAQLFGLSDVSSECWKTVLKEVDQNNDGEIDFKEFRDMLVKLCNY
# Plasmodium falciparum protein kinase 6 (PK6, PF3D7_1337100), sequence (Q8IDW1 1-305): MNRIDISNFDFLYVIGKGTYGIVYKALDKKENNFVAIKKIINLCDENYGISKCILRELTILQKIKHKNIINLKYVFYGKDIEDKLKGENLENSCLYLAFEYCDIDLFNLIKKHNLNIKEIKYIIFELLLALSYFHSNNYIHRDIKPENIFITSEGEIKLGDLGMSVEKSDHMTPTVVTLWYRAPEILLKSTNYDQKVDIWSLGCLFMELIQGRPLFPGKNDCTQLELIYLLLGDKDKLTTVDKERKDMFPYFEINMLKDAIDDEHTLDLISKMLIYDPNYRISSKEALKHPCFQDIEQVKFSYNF
# Protein kinase 7 (PK7), Plasmodium falciparum 3D7 (PF3D7_0213400), sequence (Q7YTF7 1-343): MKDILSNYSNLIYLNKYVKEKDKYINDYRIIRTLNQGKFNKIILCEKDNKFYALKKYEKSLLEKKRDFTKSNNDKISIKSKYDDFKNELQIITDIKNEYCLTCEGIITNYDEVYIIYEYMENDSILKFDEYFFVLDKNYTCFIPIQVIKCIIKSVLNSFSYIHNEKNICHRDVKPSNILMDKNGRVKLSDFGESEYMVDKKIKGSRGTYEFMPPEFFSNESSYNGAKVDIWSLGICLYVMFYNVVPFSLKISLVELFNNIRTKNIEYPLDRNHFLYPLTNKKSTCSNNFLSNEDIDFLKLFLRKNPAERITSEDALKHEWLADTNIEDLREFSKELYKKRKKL
# L-lactate dehydrogenase (Plasmodium falciparum (isolate CDC / Honduras)), sequence (Q27743 whole entry, looked up): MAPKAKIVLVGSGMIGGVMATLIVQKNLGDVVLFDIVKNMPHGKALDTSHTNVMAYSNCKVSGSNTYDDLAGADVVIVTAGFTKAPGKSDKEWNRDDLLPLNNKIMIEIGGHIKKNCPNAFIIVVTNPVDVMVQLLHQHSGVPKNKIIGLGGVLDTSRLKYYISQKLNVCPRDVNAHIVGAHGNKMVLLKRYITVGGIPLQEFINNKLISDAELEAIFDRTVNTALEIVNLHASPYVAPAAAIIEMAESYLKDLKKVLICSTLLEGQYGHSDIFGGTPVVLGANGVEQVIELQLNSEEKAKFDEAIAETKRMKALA
# Calcium-dependent protein kinase 1 (Plasmodium falciparum (isolate 3D7)), sequence (P62344 whole entry, looked up): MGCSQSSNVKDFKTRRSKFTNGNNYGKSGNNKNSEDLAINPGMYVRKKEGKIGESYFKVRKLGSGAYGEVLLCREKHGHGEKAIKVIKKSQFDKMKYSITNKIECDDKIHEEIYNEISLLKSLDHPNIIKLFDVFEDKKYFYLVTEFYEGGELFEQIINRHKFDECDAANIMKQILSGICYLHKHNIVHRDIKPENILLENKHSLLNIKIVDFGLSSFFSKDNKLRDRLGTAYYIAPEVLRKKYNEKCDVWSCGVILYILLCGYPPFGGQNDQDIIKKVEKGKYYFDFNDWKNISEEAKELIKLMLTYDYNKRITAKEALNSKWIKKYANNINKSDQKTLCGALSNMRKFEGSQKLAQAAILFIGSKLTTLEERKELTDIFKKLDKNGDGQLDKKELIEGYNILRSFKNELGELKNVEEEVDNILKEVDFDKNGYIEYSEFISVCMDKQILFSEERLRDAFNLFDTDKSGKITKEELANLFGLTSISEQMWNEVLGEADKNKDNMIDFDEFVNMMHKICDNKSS
SMILES,growth inhibition [1],inhibition [2],inhibition [3],growth inhibition [4],outcome [5],outcome [6],outcome [7],outcome [8]
N#Cc1ccc(-c2nc3c(N4CCCC4)cccc3n2CCNCc2ccccc2)cc1,99% (active),2% (inactive),-3% (inactive),100% (active),inactive,inactive,inactive,inactive
CN(C)CCOc1cccc(NC(=O)Nc2ccc(-c3ccccc3)cc2)c1,16% (inactive),11% (inactive),-1% (inactive),90% (active),inactive,inactive,inactive,inactive
O=c1cc(NCCCCNCc2ccc(Br)c(Br)c2)[nH]c2ccccc12,14% (inactive),13% (inactive),2% (inactive),98% (active),inactive,inactive,inactive,inactive
O=C(C1CCCCC1)N1CCOC(CCN2CCC(c3ccccc3)CC2)(c2ccc(Cl)c(Cl)c2)C1 (stereo unspecified),86% (active),6% (inactive),6% (inactive),92% (active),inactive,inactive,inactive,inactive
C=CC[C@@H](C(=O)OCC)[C@@H]1[C@@H](N(CC=C)C(=O)OC(C)(C)C)CCN1C(=O)OCc1ccccc1,68% (active),2% (inactive),4% (inactive),92% (active),inactive,inactive,inactive,inactive
CCCNC(=O)C1Cc2c([nH]c3cc(Br)ccc23)C2(CCN(CCc3ccccc3)CC2)N1 (stereo unspecified),26% (inactive),15% (inactive),-1% (inactive),92% (active),inactive,inactive,inactive,inactive
Cc1cc(NC(=O)Nc2cccc(N(C)C)c2)c2ccccc2n1,95% (active),0% (inactive),4% (inactive),97% (active),inactive,inactive,inactive,inactive
Cc1cccc2[nH]c(-c3ccc(-c4cccc(CNCCN(C)C)c4)cc3)nc12,98% (active),6% (inactive),0% (inactive),102% (active),inactive,inactive,inactive,inactive
Cc1noc(-c2ccccc2)c1NC(=O)N1CCN(CCCCCCNC(=O)/C=C/c2ccc(Cl)c(Cl)c2)CC1,1% (inactive),6% (inactive),2% (inactive),95% (active),inactive,inactive,inactive,inactive
CCc1sc(N2CCC(C)CC2)nc1C(=O)Nc1ccc(F)cc1C(F)(F)F,65% (active),1% (inactive),2% (inactive),94% (active),inactive,inactive,inactive,inactive
CCCc1ccc(S(=O)(=O)NC2CCN(C(=O)Nc3ccc(I)cc3)CC2)cc1,-8% (inactive),8% (inactive),-3% (inactive),97% (active),inactive,inactive,inactive,inactive
Cc1ccc2c(c1[N+](=O)[O-])N=NCC2Oc1ccccc1 (stereo unspecified),19% (inactive),16% (inactive),-4% (inactive),91% (active),inactive,inactive,inactive,inactive
COc1ccc(CNc2ncc(-c3ccsc3)c(-c3nccs3)n2)cc1OC,69% (active),10% (inactive),-1% (inactive),86% (active),inactive,inactive,inactive,inactive
Fc1ccc2nc(-c3ccc(-c4ccc(CNCc5cnn(-c6ccccc6)n5)cc4)cc3)[nH]c2c1,47% (inactive),41% (inactive),1% (inactive),98% (active),inactive,inactive,inactive,inactive
Cc1ccccc1CN1CCCN(Cc2ccc(C(=O)Nc3ccc(C(C)(C)C)cc3)cc2)CC1,5% (inactive),52% (active),-1% (inactive),89% (active),inactive,inactive,inactive,inactive
CC(C)CCNC(=O)C1Cc2c([nH]c3cc(Cl)ccc23)C2(CCN(CCc3ccccc3)CC2)N1 (stereo unspecified),55% (active),17% (inactive),5% (inactive),103% (active),inactive,inactive,inactive,inactive
C=CCN1C(=O)c2[nH]nc(-c3cc(C)c(C)cc3O)c2C1c1cccc(Br)c1 (stereo unspecified),82% (active),-14% (inactive),-3% (inactive),90% (active),inactive,inactive,inactive,inactive
O=[N+]([O-])c1cccc(NC(=S)N2CCCN(Cc3ccc(F)cc3F)CC2)c1,98% (active),5% (inactive),-1% (inactive),99% (active),inactive,inactive,inactive,inactive
O=C(NCc1cccs1)[C@H](Cc1ccccc1)Nc1ccnc(NCCc2ccccc2)n1,59% (active),-1% (inactive),-2% (inactive),85% (active),inactive,inactive,inactive,inactive

SMILES,growth inhibition [1],inhibition [2],inhibition [3],growth inhibition [4],outcome [5],outcome [6],outcome [7],outcome [8]
COC(=O)C(C)NCC(=O)c1ccccc1 (stereo unspecified),23% (inactive),5% (inactive),4% (inactive),97% (active),inactive,inactive,inactive,inactive
CC(C)(C)c1ccc(CNCCOc2ccc(Nc3nnc(-c4ccc(-c5ncc[nH]5)cc4)o3)c3ccccc23)cc1,88% (active),43% (inactive),0% (inactive),100% (active),inactive,inactive,inactive,inactive
O=C(Nc1ccc(OC2CCN(Cc3ccc(F)cc3)C2)c(Cl)c1)c1ccccc1 (stereo unspecified),86% (active),11% (inactive),0% (inactive),91% (active),inactive,inactive,inactive,inactive
NS(=O)(=O)c1cncc(-c2ccc3nccc(-c4cn[nH]c4)c3n2)c1,100% (active),33% (inactive),-2% (inactive),99% (active),inactive,inactive,inactive,inactive
CC(C)COc1ccc(Cl)cc1Cc1ccc(-c2nc3c(F)c(F)ccc3[nH]2)o1,85% (active),26% (inactive),-1% (inactive),94% (active),inactive,inactive,inactive,inactive
O=[N+]([O-])c1cnc(Nc2ccccc2O)nc1Nc1ccccc1O,80% (active),24% (inactive),-3% (inactive),98% (active),inactive,inactive,inactive,inactive
COc1ccc(NC(=O)/C=C/c2ccc(-c3ccccc3)cc2)cc1N1CCN(C)CC1,46% (inactive),21% (inactive),6% (inactive),90% (active),inactive,inactive,inactive,inactive
CC(C)CN1C(=O)c2ccc(C(=O)Nc3nccs3)cc2C1=O,0% (inactive),3% (inactive),1% (inactive),89% (active),inactive,inactive,inactive,inactive
CN1CCc2ccc(NC(=O)Nc3ccc(-c4ccccc4)cc3)cc2C1,45% (inactive),24% (inactive),3% (inactive),90% (active),inactive,inactive,inactive,inactive
CCc1nonc1NC(=O)c1oc2c(C)c(C)ccc2c1C,64% (active),1% (inactive),-3% (inactive),89% (active),inactive,inactive,inactive,inactive
CCn1ccc2c(N3CCCS3(=O)=O)cc(C(=O)N[C@@H](Cc3ccccc3)[C@H](O)CNC(C)(C)c3cccc(OC)c3)cc21,98% (active),20% (inactive),-8% (inactive),99% (active),inactive,inactive,inactive,inactive
CN(CCS(C)(=O)=O)Cc1ccc(-c2ccc3ncnc(Nc4ccc(OCc5cccc(F)c5)c(Cl)c4)c3c2)o1,65% (active),25% (inactive),-1% (inactive),101% (active),inactive,inactive,inactive,inactive
Oc1cccc(CNCCCN(Cc2ccccc2)c2ccccc2)c1,97% (active),7% (inactive),-6% (inactive),99% (active),inactive,inactive,inactive,inactive
CC(C)(C)OC(=O)NCc1ccc(Nc2nnc(-c3cccc(C(=O)NCCC(c4ccccc4)c4ccccc4)c3)o2)cc1,89% (active),-4% (inactive),-2% (inactive),100% (active),inactive,inactive,inactive,inactive
C[C@@H](CC1CCCCC1)NCc1cccc(NS(=O)(=O)c2ccc(O)c(-c3ccno3)c2)c1,4% (inactive),-2% (inactive),-6% (inactive),88% (active),inactive,inactive,inactive,inactive
CN(c1ccc(NC(=O)c2cccc(F)c2)cc1)C1CCCN(Cc2cccc(O)c2)C1 (stereo unspecified),2% (inactive),13% (inactive),-3% (inactive),85% (active),inactive,inactive,inactive,inactive
COc1ccc2c(c1)c(C1CCN(CCCCNC(=O)c3ccc(-c4ccc(C(F)(F)F)cc4)cc3)CC1)cn2C(C)C,21% (inactive),26% (inactive),0% (inactive),99% (active),inactive,inactive,inactive,inactive
Cc1cc(O)c(CN(C)Cc2ccc(N(C)C)cc2)cc1C(C)C,98% (active),3% (inactive),-1% (inactive),100% (active),inactive,inactive,inactive,inactive
